As a reminder, the inhibition is the relative decrease from the control value, in per cent.

Molecules are shown by their SMILES. Values without a mark were called inactive. For part of these data: Results with a measured potency or affinity are listed apart. Active and inactive are the calls of the source. Unless noted, the rule behind the calls is not given here.

Here are results for 21 molecules from PubChem BioAssay.

Experiment [1] in a line: antimalarial activity against Dd2 strain (AID 2302;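 active = growth inhibition above 50% at the single 2 µM test dose, taken to imply half-maximal potency below 2 µM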;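 note: 0% = DMSO untreated growth and 100% = chloroquine plus artemisinin killed control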). Particulars: P. falciparum Dd2 in RBCs, LDH growth readout, 72 h; at 2 µM; stronger effect = higher value.
Experiment [2] is described as follows: HepG2 cytotoxicity, primary screen, cytotoxicity control for P. falciparum antimalarial project, cell-based, ATP luminescence (AID 2303;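 active = inhibition above 50%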;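 note: 0% = DMSO wells and 100% = digitonin-killed cells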). Conditions: HepG2 viability, 24-48 h, at 10 µM, stronger effect = higher value.
For experiment [3], the target named is L-lactate dehydrogenase (Plasmodium falciparum (isolate CDC / Honduras)) (UniProt Q27743). Nature of the experiment: PfLDH activity inhibition – cell lysate, 3D7 strain, counter-screen for P. falciparum growth inhibition project (AID 2304).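 Note: 0% = vehicle and 100% = reference inhibitor.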 Conditions: P. falciparum 3D7 crude extract, LDH APAD/NBT absorbance; at 2 µM; stronger effect = higher value.
Experiment [4] in a line: inhibition of 3D7 malaria parasite growth – strain 3D7 (AID 2306).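 Note: 0% = DMSO wells and 100% = chloroquine plus artemisinin control wells.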 Conditions: P. falciparum 3D7 erythrocytic growth, LDH absorbance, 72 h; at 2 µM; stronger effect = higher value.
For experiment [5], the target named is Calcium-dependent protein kinase 1 (Plasmodium falciparum (isolate 3D7)) (UniProt P62344). Briefly: PfCDPK1 kinase inhibitors, biochemical, TCAMS library (AID 1159585; cut-off not given, nearly all actives have IC50 up to about 0.98 µM;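 note: inhibitors leave more ATP so luminescence rises with inhibition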). Conditions: recombinant PfCDPK1, Kinase-Glo ATP depletion luminescence. (In general: Kinase-Glo reads ATP consumption through a luciferase reaction.)
Experiment [6] addresses Plasmodium falciparum protein kinase 6 (PK6, PF3D7_1337100) (UniProt Q8IDW1). Nature of the experiment: PfPK6 kinase inhibitors, biochemical, TCAMS library (AID 1159586). Particulars: recombinant PfPK6, Kinase-Glo ATP depletion luminescence.
Experiment [7] addresses Protein kinase 7 (PK7), Plasmodium falciparum 3D7 (PF3D7_0213400) (UniProt Q7YTF7). Briefly: inhibition of Plasmodium PK7 catalytic activity – biochemical, TCAMS antimalarial set, Kinase-Glo luminescence (AID 1159587). Particulars: recombinant PfPK7, Kinase-Glo ATP depletion luminescence.
For experiment [8], the target named is Calcium-dependent protein kinase 4 (Plasmodium falciparum (isolate 3D7)) (UniProt Q8IBS5). Nature of the experiment: PfCDPK4 kinase inhibitors, biochemical, TCAMS library (AID 1159588; cut-off not given, nearly all actives have IC50 up to about 0.91 µM). Conditions: recombinant PfCDPK4, Kinase-Glo ATP depletion luminescence.
Calcium-dependent protein kinase 4 (Plasmodium falciparum (isolate 3D7)), sequence (Q8IBS5 whole entry, looked up): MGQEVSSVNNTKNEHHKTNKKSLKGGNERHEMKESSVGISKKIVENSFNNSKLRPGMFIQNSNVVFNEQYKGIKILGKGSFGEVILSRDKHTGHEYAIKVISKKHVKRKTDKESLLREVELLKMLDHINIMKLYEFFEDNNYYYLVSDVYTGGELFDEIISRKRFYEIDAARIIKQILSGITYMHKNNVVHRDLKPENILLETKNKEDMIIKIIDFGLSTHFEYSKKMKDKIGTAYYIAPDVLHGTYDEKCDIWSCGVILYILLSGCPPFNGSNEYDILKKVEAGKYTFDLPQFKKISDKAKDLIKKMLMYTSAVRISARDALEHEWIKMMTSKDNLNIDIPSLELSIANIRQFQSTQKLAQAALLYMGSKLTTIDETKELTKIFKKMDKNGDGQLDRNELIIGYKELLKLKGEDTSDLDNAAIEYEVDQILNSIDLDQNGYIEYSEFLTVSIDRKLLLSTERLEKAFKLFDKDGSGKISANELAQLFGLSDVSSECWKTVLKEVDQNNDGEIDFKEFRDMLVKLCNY

Protein kinase 7 (PK7), Plasmodium falciparum 3D7 (PF3D7_0213400), sequence (Q7YTF7 1-343): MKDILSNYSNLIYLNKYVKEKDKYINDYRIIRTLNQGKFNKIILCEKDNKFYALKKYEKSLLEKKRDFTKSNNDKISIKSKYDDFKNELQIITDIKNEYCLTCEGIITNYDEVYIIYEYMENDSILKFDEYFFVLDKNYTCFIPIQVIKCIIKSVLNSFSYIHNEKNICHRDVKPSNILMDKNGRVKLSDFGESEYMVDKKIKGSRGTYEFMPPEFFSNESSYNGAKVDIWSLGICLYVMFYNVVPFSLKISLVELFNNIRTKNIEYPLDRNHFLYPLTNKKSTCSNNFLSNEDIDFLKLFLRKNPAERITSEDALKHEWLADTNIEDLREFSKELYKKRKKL
L-lactate dehydrogenase (Plasmodium falciparum (isolate CDC / Honduras)), sequence (Q27743 whole entry, looked up): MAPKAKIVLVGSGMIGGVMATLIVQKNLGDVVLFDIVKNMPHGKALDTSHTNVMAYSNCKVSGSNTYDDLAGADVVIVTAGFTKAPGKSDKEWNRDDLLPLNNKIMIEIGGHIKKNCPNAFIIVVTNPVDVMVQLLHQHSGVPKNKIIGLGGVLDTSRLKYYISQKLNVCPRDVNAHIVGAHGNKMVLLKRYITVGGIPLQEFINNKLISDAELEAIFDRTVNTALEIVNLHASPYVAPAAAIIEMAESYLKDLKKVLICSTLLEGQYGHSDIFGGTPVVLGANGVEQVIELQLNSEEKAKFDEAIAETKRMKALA
Calcium-dependent protein kinase 1 (Plasmodium falciparum (isolate 3D7)), sequence (P62344 whole entry, looked up): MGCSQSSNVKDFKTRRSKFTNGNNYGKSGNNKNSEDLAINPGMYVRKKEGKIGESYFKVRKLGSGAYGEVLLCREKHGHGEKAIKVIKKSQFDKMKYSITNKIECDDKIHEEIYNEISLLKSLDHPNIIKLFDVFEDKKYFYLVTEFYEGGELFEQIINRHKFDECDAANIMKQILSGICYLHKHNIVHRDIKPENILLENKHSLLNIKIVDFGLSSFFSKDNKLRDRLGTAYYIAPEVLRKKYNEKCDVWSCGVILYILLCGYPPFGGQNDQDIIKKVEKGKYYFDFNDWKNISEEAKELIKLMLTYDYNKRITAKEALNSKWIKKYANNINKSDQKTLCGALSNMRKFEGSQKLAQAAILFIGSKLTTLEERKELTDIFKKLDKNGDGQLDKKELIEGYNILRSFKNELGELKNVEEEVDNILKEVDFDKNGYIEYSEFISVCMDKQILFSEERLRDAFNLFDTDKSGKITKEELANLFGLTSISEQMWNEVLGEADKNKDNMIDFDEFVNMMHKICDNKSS
Plasmodium falciparum protein kinase 6 (PK6, PF3D7_1337100), sequence (Q8IDW1 1-305): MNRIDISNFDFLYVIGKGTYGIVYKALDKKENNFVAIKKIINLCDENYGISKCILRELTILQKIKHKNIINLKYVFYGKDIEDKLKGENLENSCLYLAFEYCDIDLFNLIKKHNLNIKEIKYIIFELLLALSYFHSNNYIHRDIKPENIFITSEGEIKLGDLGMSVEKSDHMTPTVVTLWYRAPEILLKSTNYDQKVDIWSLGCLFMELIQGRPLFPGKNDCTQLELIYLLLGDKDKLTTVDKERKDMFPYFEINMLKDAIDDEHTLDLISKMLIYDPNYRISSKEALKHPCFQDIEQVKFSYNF

Regarding `Cc1ccc(NC(=S)NC2CCN(CCCCCNC(=O)/C=C/c3ccc(Cl)c(Cl)c3)CC2)cc1Cl`, the growth inhibition in experiment [1] was 56% (active); in experiment [4], 100% (active). The inhibition in experiment [2] is 45%; in experiment [3], 7%. Also, the outcome in experiment [5], in experiment [6], in experiment [7] and in experiment [8] was inactive.
Turning to `CN1CCC(C(=O)Nc2ccc(-c3ccc(-c4nc5ccccc5[nH]4)s3)cc2)CC1`, the growth inhibition in experiment [1] was 22%; in experiment [4], 99% (active). Moreover, the values for the inhibition in experiment [2] and in experiment [3] were 30% and 3%, respectively. Besides, the result in experiment [5], in experiment [6], in experiment [7] and in experiment [8] was inactive.
For `O=C(C=Cc1cn(-c2ccccc2)nc1-c1ccccc1)N1CCN(c2ccncc2)CC1`, the results for the growth inhibition in experiment [1] and in experiment [4] were 20% and 90% (active), respectively. Further, the inhibition is 11% in experiment [2] and 2% in experiment [3]. In addition, the result in experiment [5], in experiment [6], in experiment [7] and in experiment [8] was inactive.
As to `CCN1CCC(NCc2ccc(-c3ccc(Cl)s3)cc2)CC1`, the growth inhibition in experiment [1] is 23%; in experiment [4], 96% (active). Further, the inhibition in experiment [2] was 42%; in experiment [3], -4%. In addition, the outcome in experiment [5], in experiment [6], in experiment [7] and in experiment [8] was inactive.
For `Cn1c(NC2=NC3(c4ccccn4)N=C(Nc4nc5ccccc5n4C)NC3(c3ccccn3)N2)nc2ccccc21` (stereo not drawn), the growth inhibition in experiment [1] is 44%; in experiment [4], 99% (active). Further, the inhibition in experiment [2] is 12%; in experiment [3], 0%. In addition, the outcome in experiment [5], in experiment [6], in experiment [7] and in experiment [8] was inactive.
As to `COc1ccc2c(c1)CC(NCc1ccc(-c3ccc4nc[nH]c4c3)cc1)C2` (stereo not drawn), the growth inhibition in experiment [1] is 71% (active); in experiment [4], 100% (active). Further, the results for the inhibition in experiment [2] and in experiment [3] were 30% and 1%, respectively. Further, the outcome in experiment [5], in experiment [6], in experiment [7] and in experiment [8] was inactive.
Regarding `O=C(CCn1cncn1)N1CCCC(c2[nH]c3ccccc3c2-c2ccncc2)C1` (stereo not drawn), the growth inhibition in experiment [1] was 79% (active); in experiment [4], 97% (active). Besides, the inhibition in experiment [2] was 1%; in experiment [3], -1%. The result in experiment [5], in experiment [6], in experiment [7] and in experiment [8] was inactive.
`COc1cccc(-c2cc3nc4c(c(NCCCn5ccnc5)n3n2)CCCC4)c1`: the growth inhibition is 66% (active) in experiment [1] and 100% (active) in experiment [4]. Besides, the inhibition is 10% in experiment [2] and -2% in experiment [3]. Also, the result in experiment [5], in experiment [6], in experiment [7] and in experiment [8] was inactive.
Regarding `CCCCCN1CCCC(NS(=O)(=O)c2ccc(C(=O)Nc3ccc(C(F)(F)F)cc3)cc2)C1` (stereo not drawn), the growth inhibition in experiment [1] is 20%; in experiment [4], 98% (active). Also, the inhibition is 41% in experiment [2] and 4% in experiment [3]. Besides, the result in experiment [5], in experiment [6], in experiment [7] and in experiment [8] was inactive.
`CCC(C)NS(=O)(=O)c1ccc2nc(Nc3ccc(C)c(Cl)c3)n([C@H](C)C(C)(C)C)c2c1` (stereo partly drawn): the growth inhibition in experiment [1] was 100% (active); in experiment [4], 98% (active). Also, the inhibition was 8% in experiment [2] and -5% in experiment [3]. Besides, the result in experiment [5], in experiment [6], in experiment [7] and in experiment [8] was inactive.
With `CN1CCC(N(Cc2ccc(N3CCN(Cc4c[nH]c5ccc(Cl)cc45)CC3)nc2)C2CC2)CC1`, the growth inhibition in experiment [1] is 76% (active); in experiment [4] it was 100% (active). Moreover, the inhibition in experiment [2] was 96% (active); in experiment [3], -2%. For the same molecule, the result in experiment [5], in experiment [6], in experiment [7] and in experiment [8] was inactive.
Regarding `COc1ccc(NC(=O)[C@H](Cc2ccccc2)Nc2nc(NCCN3CCCC3)ncc2C)cc1`, the values for the growth inhibition in experiment [1] and in experiment [4] were 9% and 89% (active), respectively. Besides, the inhibition was 26% in experiment [2] and 1% in experiment [3]. Also, the result in experiment [5], in experiment [6], in experiment [7] and in experiment [8] was inactive.
With `Oc1c(C(Nc2nc3ccccc3s2)c2ccc(OC(F)F)cc2)ccc2cccnc12` (stereo not drawn), the results for the growth inhibition in experiment [1] and in experiment [4] were 85% (active) and 92% (active), respectively. For the same molecule, the inhibition in experiment [2] was 62% (active); in experiment [3], 4%. The outcome in experiment [5], in experiment [6], in experiment [7] and in experiment [8] was inactive.
As to `COc1cccc2c(NN=Cc3ccc(Cl)cc3)ccnc12`, the results for the growth inhibition in experiment [1] and in experiment [4] were 39% and 99% (active), respectively. Also, the results for the inhibition in experiment [2] and in experiment [3] were 26% and 5%, respectively. The result in experiment [5], in experiment [6], in experiment [7] and in experiment [8] was inactive.
Regarding `N#Cc1ccc(NC(=NCc2ccc(Cl)cc2Cl)Nc2cccc(Cl)c2Cl)c(O)c1`, the growth inhibition in experiment [1] is 75% (active); in experiment [4], 97% (active). Further, the inhibition was 3% in experiment [2] and -6% in experiment [3]. Further, the outcome in experiment [5], in experiment [6], in experiment [7] and in experiment [8] was inactive.
For the molecule `CC(C)CN1CCCN(Cc2cccc(NC(=O)c3cc4ccccc4s3)c2)CC1`, the growth inhibition in experiment [1] is 6%; in experiment [4] it was 87% (active). Moreover, the inhibition in experiment [2] is 5%; in experiment [3], 0%. For the same molecule, the result in experiment [5], in experiment [6], in experiment [7] and in experiment [8] was inactive.
`O=C(C=Cc1ccc(Cl)c(Cl)c1)NCCCCCN1CCCC(CCCNS(=O)(=O)c2cccc(C(F)(F)F)c2)C1` (stereo not drawn): the growth inhibition in experiment [1] was 33%; in experiment [4], 94% (active). Besides, the inhibition in experiment [2] is 81% (active); in experiment [3], -3%. In addition, the result in experiment [5], in experiment [6], in experiment [7] and in experiment [8] was inactive.
In the case of `CN1CCN(c2ccnc3cc4c(cc23)N(C(=O)Nc2ccc3c(c2)CCCC3=O)CC4)CC1`, the growth inhibition in experiment [1] was 64% (active); in experiment [4], 100% (active). Moreover, the inhibition is 5% in experiment [2] and -5% in experiment [3]. Moreover, the outcome in experiment [5], in experiment [6], in experiment [7] and in experiment [8] was inactive.
Take `O=C(Nc1ccc(C(=O)Oc2ccc3ccccc3c2)cc1)N[C@@H](Cc1ccc(O)cc1)C(=O)NC1CCN(Cc2ccc(O)cc2)C1` (stereo partly drawn): the figures for the growth inhibition in experiment [1] and in experiment [4] were 1% and 86% (active), respectively. The results for the inhibition in experiment [2] and in experiment [3] were 1% and -2%, respectively. Besides, the result in experiment [5], in experiment [6], in experiment [7] and in experiment [8] was inactive.
As to `COc1ccc(Br)cc1/C=C/C(=O)Nc1ccc(C2CCCN(C)C2)cc1` (stereo not drawn), the growth inhibition in experiment [1] was 35%; in experiment [4], 100% (active). Also, the inhibition is 18% in experiment [2] and -2% in experiment [3]. The result in experiment [5], in experiment [6], in experiment [7] and in experiment [8] was inactive.
Turning to `Fc1cccc(Nc2nc(NCc3ccc(OCc4ccccc4)cc3)nc(Nc3cccc(F)c3)n2)c1`, the growth inhibition in experiment [1] was 14%; in experiment [4], 84% (active). Besides, the inhibition in experiment [2] is 5%; in experiment [3], 1%. Further, the result in experiment [5], in experiment [6], in experiment [7] and in experiment [8] was inactive.
